# Assay results published in PubChem BioAssay.
# The source made the active and inactive calls. Unless noted, no rule for the calls is given here.
# Tests used:
# [1] = A549 cell viability effects, profiling panel, calcein-AM fluorescence, 48 h, basal (AID 1162); conditions: higher = more signal; also: test concentration not given here
# [2] = adipocyte viability effects, profiling panel, cell-based, 3T3-L1 adipocytes, calcein-AM fluorescence, 48 h, basal (AID 1163); conditions: 3T3-L1 adipocytes viability, higher = more signal; also: test concentration not given here
# [3] = HepG2 cell viability effects, profiling panel, calcein-AM fluorescence, 48 h, basal (AID 1164); conditions: higher = more signal; also: test concentration not given here
# [4] = MM1S cell viability effects, profiling panel, calcein-AM fluorescence, 48 h, basal (AID 1165); conditions: higher = more signal;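 also: viability of MM1S multiple myeloma cells under basal unstimulated conditions; test concentration not given here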
# [5] = basal RPMI8226 viability, no added stimulus, profiling panel, cell-based, calcein-AM fluorescence, 48 h, PK04 Diversity Set (AID 1166); conditions: RPMI8226 myeloma viability, higher = more signal;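 also: cells grown under basal conditions without added stimulus; test concentration not given here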
# [6] = basal HepG2 mitochondrial membrane potential changes, profiling panel, cell-based, JC-1 fluorescence, 24 h, 100 nL compound (AID 1167); conditions: higher = more signal; also: test concentration not given here
# [7] = basal 3T3-L1 adipocyte mitochondrial potential changes, profiling panel, cell-based, JC-1 fluorescence, 3T3-L1 adipocytes, 24 h, 100 nL compound (AID 1168); conditions: JC-1 mitochondrial fluorescence, higher = more signal, called active from +8 up or from −8 down; also: test concentration not given here
# [8] = basal RPMI8226 mitochondrial membrane potential changes, profiling panel, cell-based, JC-1 fluorescence, 24 h, 100 nL compound (AID 1169); conditions: RPMI8226 myeloma, JC-1 mitochondrial potential fluorescence, higher = more signal; also: test concentration not given here
# [9] = basal MM1S mitochondrial membrane potential changes, profiling panel, cell-based, JC-1 fluorescence, 24 h, 100 nL compound (AID 1170); conditions: higher = more signal; also: test concentration not given here
# [10] = A549 lung cancer cell viability effects, profiling panel, resazurin fluorescence, 24 h, PK04 Diversity Set (AID 1171); conditions: higher = more signal, called active from +8 up or from −8 down; also: test concentration not given here
# [11] = HepG2 liver cancer cell viability effects, profiling panel, resazurin fluorescence, 24 h, PK04 Diversity Set (AID 1172); conditions: higher = more signal; also: test concentration not given here
# [12] = basal S. cerevisiae growth modulation, no modifier, primary screen, OD600, strain BY4716, 24 h, basal condition (AID 1173); conditions: OD600, 24 h, higher = more signal, called active from +8 up or from −8 down
# [13] = MM1S myeloma cell viability, profiling panel, resazurin fluorescence, basal, 24 h, PK04 Diversity Set (AID 1174); conditions: higher = more signal, called active from +8 up or from −8 down;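 also: MM1S multiple myeloma cell line; test concentration not given here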
# [14] = molecular target: Dihydroorotate dehydrogenase (quinone), mitochondrial (Plasmodium falciparum (isolate 3D7)) (UniProt Q08210); experiment: PfDHODH enzyme inhibitors, primary screen, biochemical, C-terminal His tag, absorbance 600 nm (AID 1175); conditions: DCIP absorbance 600 nm, higher = more signal, called active from +8 up or from −8 down;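 also: recombinant parasite enzyme with a five histidine tag at its C terminus; test concentration not given here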
# Chain of Dihydroorotate dehydrogenase (quinone), mitochondrial (Plasmodium falciparum (isolate 3D7)) (Q08210 whole entry, looked up): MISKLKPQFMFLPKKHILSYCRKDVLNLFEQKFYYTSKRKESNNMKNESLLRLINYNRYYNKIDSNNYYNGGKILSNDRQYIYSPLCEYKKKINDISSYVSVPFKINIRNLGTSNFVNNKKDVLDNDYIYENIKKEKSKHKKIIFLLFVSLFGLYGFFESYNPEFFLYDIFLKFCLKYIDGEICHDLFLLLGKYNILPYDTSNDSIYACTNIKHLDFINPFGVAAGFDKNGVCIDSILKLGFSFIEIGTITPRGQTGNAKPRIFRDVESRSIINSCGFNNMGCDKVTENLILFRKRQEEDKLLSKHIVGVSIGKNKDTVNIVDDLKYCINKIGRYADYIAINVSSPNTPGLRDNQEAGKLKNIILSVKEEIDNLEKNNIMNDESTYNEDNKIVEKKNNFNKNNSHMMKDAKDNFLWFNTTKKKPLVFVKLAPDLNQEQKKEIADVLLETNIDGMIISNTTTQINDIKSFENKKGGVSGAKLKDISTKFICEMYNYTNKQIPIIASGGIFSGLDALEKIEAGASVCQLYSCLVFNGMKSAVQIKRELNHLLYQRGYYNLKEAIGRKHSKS
# [15] = P. aeruginosa biofilm formation inhibitors, primary screen, strain PAO1, LB-PBS medium, absorbance 600 nm (AID 1176); also: test concentration not given here; conditions: P. aeruginosa PAO1 growth/biofilm, A600, 12 h; higher = more signal
# [16] = S. cerevisiae RM11-1a growth modifiers, primary screen, strain RM11-1a, OD600, basal, 24 h (AID 1177); conditions: OD600, 24 h, higher = more signal, called active from +8 up or from −8 down;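 also: cultures grown under basal conditions with no added stressor; test concentration not given here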
# [17] = E. coli acrAB mutant growth effects, primary screen, E. coli filamentation inducers, strain DRC39, OD650, 24 h (AID 1178); conditions: higher = more signal, called active from +8 up or from −8 down;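 also: growth measured as culture turbidity by optical density at 650 nm; test concentration not given here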
# [18] = E. coli acrAB mutant growth effects, primary screen, E. coli filamentation inducers, strain DRC39, OD650, 48 h (AID 1179);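 also: screen aims at cell division blockers that make cells filament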; conditions: E. coli DRC39 delta-acrAB growth, higher = more signal, called active from +8 up or from −8 down
# [19] = RPMI8226 myeloma cell viability, profiling panel, resazurin fluorescence, basal, 24 h, PK04 Diversity Set (AID 1180); conditions: higher = more signal;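 also: RPMI8826 multiple myeloma cell line at 5000 cells per well; test concentration not given here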
# [20] = molecular target: E3 ubiquitin-protein ligase XIAP (Homo sapiens) (UniProt P98170); experiment: XIAP binders, primary screen, biophysical, small-molecule microarray, fluorescence 635 nm (AID 1181); conditions: small-molecule microarray binding, higher = more signal;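 also: score merges 667 nm emission and signal to noise over triplicate slides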
# Chain of E3 ubiquitin-protein ligase XIAP (Homo sapiens) (P98170 whole entry, looked up): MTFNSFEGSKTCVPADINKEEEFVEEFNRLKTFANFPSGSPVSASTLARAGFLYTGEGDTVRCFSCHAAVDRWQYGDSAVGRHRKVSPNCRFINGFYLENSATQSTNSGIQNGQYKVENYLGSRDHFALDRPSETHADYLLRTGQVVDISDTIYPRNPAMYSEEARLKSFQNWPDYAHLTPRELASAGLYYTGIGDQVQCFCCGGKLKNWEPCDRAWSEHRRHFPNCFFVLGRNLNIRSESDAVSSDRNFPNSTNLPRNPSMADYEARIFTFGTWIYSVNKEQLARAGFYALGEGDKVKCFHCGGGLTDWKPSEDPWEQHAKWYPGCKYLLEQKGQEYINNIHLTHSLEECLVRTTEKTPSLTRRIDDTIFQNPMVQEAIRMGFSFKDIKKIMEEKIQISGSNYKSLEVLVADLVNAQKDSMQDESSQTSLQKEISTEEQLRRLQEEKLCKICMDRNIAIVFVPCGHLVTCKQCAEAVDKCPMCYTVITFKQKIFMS
Compound,z-score [1],z-score [2],z-score [3],z-score [4],z-score [5],z-score [6],z-score [7],z-score [8],z-score [9],z-score [10],z-score [11],z-score [12],z-score [13],composite z-score [14],z-score [15],z-score [16],z-score [17],z-score [18],z-score [19],composite z-score [20]
CC(C)(C)OC(=O)CC[C@@]1(C(=O)NCc2ccccc2)N=C(c2ccc(OCCCO)cc2)O[C@@H]1c1ccccc1N=[N+]=[N-],-0.365,1.55,-0.258,-1.68,-1.41,0.515,1.35 (inactive),-1.01,0.24,-0.682 (inactive),-0.409,0.381 (inactive),-1.36 (inactive),1.45 (inactive),1.2 (inactive),1.99 (inactive),2.98 (inactive),0.914 (inactive),-0.362,0.23
CCOc1cc(C(O)C2C=CC3C(=O)N(c4ccccc4)C(=O)C3N2Nc2ccc(C#N)cc2)ccc1O (stereo not given),-0.403,-0.958,0.264,-1.49,-1.01,-2.67,-1.55 (inactive),0.674,-0.443,-0.883 (inactive),-1.79,-0.0687 (inactive),-1.71 (inactive),0.45 (inactive),0.888 (inactive),0.093 (inactive),-0.523 (inactive),-0.245 (inactive),-1.4,-0.0438
COc1ccccc1CN1C(=O)c2ccccc2[C@](Cc2ccccc2I)(C(=O)NCC(F)(F)F)[C@@H]1c1ccc(CO)cc1,-0.698,0.95,-0.568,-2.39,-4.25,0.349,-1.39 (inactive),-0.68,-0.176,0.12 (inactive),-0.569,-1.28 (inactive),-0.142 (inactive),-0.673 (inactive),0.457 (inactive),0.648 (inactive),-0.496 (inactive),-0.613 (inactive),0.17,0.0264
C=C(COC)/C(=C/C[C@H](OC(C)=O)c1ccc(OCCO)cc1)c1cc(C(=O)OC)ccc1OC,1.82,0.852,0.883,-1.01,0.598,2.6,1.57 (inactive),0.0179,-0.444,1.47 (inactive),1.26,0.147 (inactive),0.901 (inactive),-2.16 (inactive),0.838 (inactive),-0.957 (inactive),1.94 (inactive),1.37 (inactive),1.46,-0.345
COC(=O)CCCCCCC(=O)Nc1ccc(NC(=O)CCCC[P+](c2ccccc2)(c2ccccc2)c2ccccc2)cc1,-0.0008,-0.297,0.67,0.134,-0.268,1.58,1.03 (inactive),-0.176,-1.46,1.1 (inactive),1.45,-1.95 (inactive),0.687 (inactive),-1.77 (inactive),-1.01 (inactive),1.68 (inactive),-17.1 (active),-5.78 (inactive),0.347,-0.127
COc1cc(CO)cc(I)c1O[C@H]1C=C(C(=O)NCCO)C[C@@H](NCc2ccc(F)cc2)[C@@H]1O,0.56,0.385,2.22,-2.35,-0.456,0.871,-0.389 (inactive),-0.251,-2.07,-0.183 (inactive),-0.205,-3.76 (inactive),-1.29 (inactive),0.969 (inactive),0.507 (inactive),0.0419 (inactive),0.988 (inactive),0.878 (inactive),-0.512,-0.101
C=CC1c2cc(O)c(OC)cc2CCN1Cc1cc2c(cc1Br)OCO2 (stereo not given),-3.63,1.28,-4.07,-3.17,-4.57,-2.98,-0.196 (inactive),-0.743,-0.348,-1.67 (inactive),-1.95,-12.5 (active),-2.21 (inactive),-7.6 (inactive),-0.0065 (inactive),-2.09 (inactive),-0.929 (inactive),-1.69 (inactive),-2.82,-0.0525
[N-]=[N+]=Nc1ccccc1[C@H]1OC(c2ccc(OCCCO)cc2)=N[C@@]1(Cc1ccccc1)C(=O)N1CCCCC1,-0.127,-0.019,-0.683,-3.09,-3.83,-0.251,1.44 (inactive),-1.15,-2.77,-2.29 (inactive),-1.16,-0.722 (inactive),-3.61 (inactive),-0.827 (inactive),0.603 (inactive),1.97 (inactive),0.359 (inactive),0.617 (inactive),-4.52,0.0197
COCC1=C2[C@@H](CCc3ccccc3)OB(O)C[C@@H]2[C@@H]2C(=O)C=CC(=O)[C@@H]2C1,0.144,-0.147,-0.165,-3.4,-3.63,-3.14,-2.12 (inactive),-0.654,-2.55,-0.648 (inactive),-1.15,-5.61 (inactive),-0.997 (inactive),-4.14 (inactive),0.106 (inactive),-0.143 (inactive),-0.244 (inactive),0.0271 (inactive),-0.878,0.906
C=C(/C(=C/C[C@@H](OC(C)=O)c1cccc(OCCO)c1)c1cc(C(=O)OC)ccc1OC)C(C)C,-0.0413,0.0983,-0.159,-0.881,-0.264,1.86,-0.789 (inactive),0.373,-0.682,2.17 (inactive),1.47,-0.0321 (inactive),0.172 (inactive),-1.4 (inactive),-0.153 (inactive),0.258 (inactive),0.233 (inactive),0.547 (inactive),0.883,-0.0622
COC(=O)c1c2oc(c1C(=O)OC)C(=O)N(C)Cc1cn(nn1)C[C@H](Cc1ccccc1)NC(=O)N[C@H](CO)CC2,-0.145,0.129,-0.0951,0.273,-0.743,-0.649,-0.164 (inactive),0.256,-0.31,-0.213 (inactive),-0.356,0.415 (inactive),-0.286 (inactive),0.31 (inactive),0.0914 (inactive),1.2 (inactive),-0.499 (inactive),-0.913 (inactive),-0.139,-0.0559
C=C(/C(=C/C[C@H](OC(C)=O)c1ccccc1OCCO)c1cc(C(=O)OC)ccc1OC)C(C)C,-0.297,1.77,-0.644,-1.2,-1.75,1.14,1.16 (inactive),0.0903,1.08,0.0515 (inactive),-0.169,-2.2 (inactive),0.121 (inactive),-1.96 (inactive),-0.529 (inactive),-0.0703 (inactive),-0.0536 (inactive),-0.216 (inactive),0.0967,0.13
COc1ccc([Si](C)(C)[C@H]2[C@H](CCO)O[C@@]3(C(=O)N(Cc4cccc(N5C(=O)COc6ccccc65)c4)c4ccccc43)[C@@H]2C)cc1,-0.533,0.167,-4.12,-2.21,-3.93,0.0559,1.93 (inactive),-1.05,-1.5,-2.14 (inactive),-2.46,0.422 (inactive),-3.44 (inactive),0.858 (inactive),2.44 (inactive),4.14 (inactive),2.23 (inactive),1.92 (inactive),-4.91,-0.132
COC(=O)[C@H](Cc1ccccc1)N1CC(/C=C/C2CC2)=C[C@H]1[C@H](O)Cc1ccccc1,0.13,-0.0604,-0.551,-3.38,-3.98,-2.09,0.128 (inactive),-1.19,-3.06,-0.395 (inactive),-0.57,-2.67 (inactive),-3.01 (inactive),-0.258 (inactive),0.188 (inactive),-0.55 (inactive),-0.0993 (inactive),-0.0274 (inactive),-2.71,-0.102
C=C[C@@H](COC(C)=O)N(C(=O)OC(C)(C)C)S(=O)(=O)c1ccc(Br)cc1,1.82,0.104,0.469,0.867,0.643,0.515,0.122 (inactive),-0.212,-0.624,-0.586 (inactive),-0.19,-3.49 (inactive),-2.19 (inactive),-1.25 (inactive),-0.938 (inactive),0.317 (inactive),-0.0872 (inactive),0.499 (inactive),-0.288,0.0618
COCCOC(=O)N1C(=O)[C@@]2(c3cc(C#CCC(C(=O)OC)C(=O)OC)ccc31)[C@H](C(=O)N1CCc3cc(OC)c(OC)cc3C1)[C@H]1C(=O)O[C@H](c3ccccc3)[C@H](c3ccccc3)N1[C@@H]2c1ccc(OCCO)cc1,0.206,0.105,1.42,-0.219,0.0896,-0.781,0.512 (inactive),-0.637,-1.28,-0.225 (inactive),-0.679,1.63 (inactive),-0.348 (inactive),-1.34 (inactive),2.39 (inactive),2.8 (inactive),-0.132 (inactive),0.325 (inactive),0.847,-0.332
CCCCO[C@H]1C[C@H]2C(I)=C[C@@H]1C(=O)[C@]21CO1,-0.788,-0.894,-0.534,-1.98,-1.16,-1.39,-0.0178 (inactive),0.432,-0.569,0.0651 (inactive),-0.0876,-8.45 (active),-0.67 (inactive),-0.0864 (inactive),0.0481 (inactive),-1.31 (inactive),-0.814 (inactive),-1.05 (inactive),-0.0824,-0.255
[N-]=[N+]=NCc1ccccc1C[C@@]1(C(=O)NCc2ccccc2)N=C(c2ccc(OCCCO)cc2)O[C@@H]1c1ccccc1N=[N+]=[N-],0.0629,-1.67,-0.236,-2.78,-3.5,0.917,0.898 (inactive),-1.11,-1.24,-0.0617 (inactive),0.279,0.85 (inactive),-0.806 (inactive),0.805 (inactive),1.39 (inactive),1.49 (inactive),0.423 (inactive),-0.335 (inactive),-0.686,-0.11
